Source: PubChem BioAssay AID784 (The Scripps Research Institute Molecular Screening Center, 2007)
In all, about 30,000 compounds went through this assay and about 130 (0.43%) were called active. This excerpt belongs to a sample that is enriched for actives. A number with no mark means an inactive call. No stated cut-off is given here; in the data, active means activation above about 65%; inactive means the rest.

The compounds below were run against Lysosomal acid glucosylceramidase (Homo sapiens) (UniProt P04062) (assay: GBA activity enhancers in patient fibroblasts, primary screen, cell-based (AID 784;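 further: 0% = vehicle wells and 100% = positive control wells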)). Conditions: L444P Gaucher fibroblasts, 4-MU-glucoside fluorescence, 3 days; at 10 µM; active compounds read high.
Sequence of Lysosomal acid glucosylceramidase (Homo sapiens) (P04062 whole entry L483P): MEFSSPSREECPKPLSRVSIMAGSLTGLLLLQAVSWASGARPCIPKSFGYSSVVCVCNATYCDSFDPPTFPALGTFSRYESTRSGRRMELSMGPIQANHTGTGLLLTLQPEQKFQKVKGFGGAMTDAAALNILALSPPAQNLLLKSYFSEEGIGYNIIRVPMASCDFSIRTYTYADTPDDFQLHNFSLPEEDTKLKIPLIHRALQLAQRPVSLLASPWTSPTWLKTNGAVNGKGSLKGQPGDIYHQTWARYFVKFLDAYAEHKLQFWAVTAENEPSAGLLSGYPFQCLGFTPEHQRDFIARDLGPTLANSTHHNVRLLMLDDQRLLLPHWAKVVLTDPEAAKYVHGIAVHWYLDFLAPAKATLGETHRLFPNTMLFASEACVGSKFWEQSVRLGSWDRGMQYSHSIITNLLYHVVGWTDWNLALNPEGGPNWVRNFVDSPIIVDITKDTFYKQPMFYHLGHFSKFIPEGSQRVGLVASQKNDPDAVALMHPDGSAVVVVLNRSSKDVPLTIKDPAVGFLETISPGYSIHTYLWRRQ

| SMILES | activation |
| --- | --- |
| O=C(CN(CC1CCCO1)C(=O)CNS(=O)(=O)c1ccccc1)NCc1ccccc1 (stereo unspecified) | -28.7% |
| c1ccc(-c2oc3ncnc(N4CCOCC4)c3c2-c2ccccc2)cc1 | -12.4% |
| CCOc1ccccc1-n1c(SCC(=O)N2CCCC2)nnc1-c1ccoc1C | 0.64% |
| Cn1c(=O)n(C)c(=O)n(CC(=O)N2CCCCC2)c1=O | -12.6% |
| Fc1ccccc1CCNc1nnnn1-c1ccccc1 | -5.46% |
| COc1ccc(NC(=O)c2c(C)oc3c2CCCC3)cc1 | 9.49% |
| CN(C(=O)CSc1nnnn1-c1ccccc1)C1CCCCC1 | -16.5% |
| O=C(Cn1cc(C(=O)c2cccs2)c2ccccc21)NCc1cccs1 | 5.52% |
| COC(=O)c1cn(-c2ccccc2)nc1-c1cccnc1 | 64.9% |
| CCC1SC2=NCCN2C1(O)c1ccc(Cl)cc1 (stereo unspecified) | -18.2% |
| CCOCCCNS(=O)(=O)Cc1ccccc1 | 6.43% |
| COc1cccc(N(CC(=O)Nc2cccc(N(C)S(C)(=O)=O)c2)S(C)(=O)=O)c1 | -7.1% |
| O=c1nc(N2CCOCC2)nc2n1CCO2 | 0.48% |
| COCCCNC(=O)Cn1cc(C(=O)C2CC2)c2ccccc21 | 72.8% (active) |
| CCOC(=O)C1(Cc2ccc(O)cc2)NC(c2ccccc2F)C2C(=O)N(C)C(=O)C21 (stereo unspecified) | 102% (active) |
| CCn1nnc(NC(=O)c2c(OC)cccc2OC)n1 | 4.73% |
| Cc1c(C(=O)OCc2cc(=O)n3cc(Br)ccc3n2)oc2ccccc12 | 23% |
| COc1ccccc1OCCC(=O)OCC(=O)NC(=O)NC(C)(C)C | 4.86% |
| CCCCn1c(SCC(=O)N2CCC(C(=O)OCC)CC2)nc2cc(S(N)(=O)=O)ccc21 | -6.49% |
| CCCc1nnc(NC(=O)c2cc(OC)cc(OC)c2)s1 | -49.8% |
| O=C(CNCCO)NC12CC3CC(CC(C3)C1)C2 | 10% |
| Cc1ccsc1C(=O)OCC(=O)c1cc2ccccc2o1 | 6.97% |
| O=C1CN(C(=O)COC(=O)C2CC(=O)N(Cc3ccco3)C2)c2ccccc2N1 (stereo unspecified) | 4.58% |
| Cc1ccc(OCCCC(=O)N2CCOCC2)c(C)c1 | 9.81% |

| SMILES | activation |
| --- | --- |
| COc1ccc(-c2nnc(SC(C)C#N)o2)cc1 (stereo unspecified) | -2.02% |
| CC(C)C[C@H](NC(=O)NCCc1ccc(Cl)cc1)C(=O)O | -14.7% |
| CC(C)C(C(=O)NC1CCCCC1)N(CC1CCCO1)C(=O)CNS(=O)(=O)c1ccc(F)cc1 (stereo unspecified) | -1.42% |
| C=CCn1c(SCc2cc(C(=O)OC)c(C)o2)nnc1-c1ccncc1 | 31.7% |
| COc1ccccc1N1CC(O)=C(c2nc3ccccc3s2)C1=N | 8.76% |
| O=CN1CCN(C2CC(=O)N(c3ccc4c(c3)OCO4)C2=O)CC1 (stereo unspecified) | -20.8% |
| CC(=NC1CCN(Cc2ccccc2)CC1)c1c(O)[nH]c(=O)[nH]c1=O | -6.5% |
| Cc1cccc(OCc2nnc(SCn3nnc4ccccc4c3=O)o2)c1 | 4.49% |
| CCCn1c(SCC(=O)N2CCc3ccccc32)nnc1-c1ccncc1 | -11% |
| Cc1nnc(NC2=NCCCCC2)o1 | 8.3% |
| Cc1ccc(S(=O)(=O)N2CCN(C(=O)CCC(=O)NC3CCCc4ccccc43)CC2)cc1 (stereo unspecified) | -7.53% |
| O=C(NCc1cccnc1)c1cn(-c2ccccc2)nc1-c1cccs1 | -15.4% |
| COc1cc2c(cc1OC)C(c1ccncc1)CC(=O)N2 (stereo unspecified) | -30.8% |
| O=C(COc1ccccc1)N1CCc2ccccc2C1 | -2.86% |
| COC(=O)c1cn(CC(=O)NCc2cccs2)c2ccccc12 | -8.81% |
| Cc1cccc(N2CC(C)Cn3c2nc2c3c(=O)n(CC(=O)OCc3ccccc3)c(=O)n2C)c1 (stereo unspecified) | -17.9% |
| CCOC(=O)c1sc(/N=C/Nc2nc(C)c(C(=O)OCC)s2)nc1C | -5.05% |
| C=C(C)Cn1c(SCC(=O)NCc2ccco2)nc2sc3c(c2c1=O)CCC3 | -21.3% |
| CC(C)N(C(=O)Cn1c(SCC(=O)N2CCN(c3ccccc3)CC2)nc2ccccc21)C(C)C | -5.29% |
| Cc1ccc(OCc2nc(C#N)c(N3CCCC3)o2)cc1 | -34.7% |
| OC(COc1ccccc1)Cn1cc(Br)cn1 (stereo unspecified) | -62.4% |
| O=C(O)c1ccc(NS(=O)(=O)c2cccc3nsnc23)cc1 | 1.35% |
| CCC12CN3CC(CC)(CN(C1)C31C(=O)N(C)c3ccc(C)cc31)C2=O (stereo unspecified) | -17.4% |
| CCCCSc1nnc(-c2ccc(C)cc2)o1 | 65.5% (active) |

| SMILES | activation |
| --- | --- |
| C=CCn1cnc2scc(-c3ccccc3)c2c1=O | -7.71% |
| CCOc1cc(CO)ccc1OCC(=O)N1CCCCC1 | 38.3% |
| CCc1nc(N2CCN(c3nc(C)cc(C)n3)CC2)c2oc3ccccc3c2n1 | -1.58% |
| COc1ccc2nc(N3CCCC(O)C3)c(C#N)cc2c1 (stereo unspecified) | -3.51% |
| CCOC(=O)C(C)Oc1cccc2c(=O)n(CC(=O)N3CCc4ccccc43)ccc12 (stereo unspecified) | 3.53% |
| COc1ccc(CC(=O)Nc2ccc3c(c2)CCC3)cc1S(=O)(=O)N1CCOCC1 | 32.8% |
| CCc1c(C)nc(N)n2c(SCC(=O)N3CCN(c4ccccc4)CC3)nnc12 | -9.46% |
| Cc1cc(C)nc(SCc2nnc(SCC(=O)OC3CCCCC3)o2)n1 | -16% |
| O=C(Nc1ccccc1)c1cccnc1Nc1ccccc1 | -10.1% |
| Cc1cccc(NC(=O)COc2ccc(Br)cc2C)n1 | 7.05% |
| O=C(OCc1nnc(-c2ccccc2)o1)c1ccc2c(c1)C(=O)N(CCc1ccccc1)C2=O | -2.93% |
| Cc1cc(N2CCN(Cc3ccc4c(c3)OCO4)CC2)n2ncnc2n1 | 4.34% |
| COc1ccc(C(=O)CSc2nccc(=O)[nH]2)cc1 | -9.63% |
| CCN(CC)S(=O)(=O)c1cccc(C(=O)Nc2ccccc2)c1 | -3.99% |
| Cc1ccc(-c2nc(COC(=O)c3c(C)noc3C)cs2)cc1 | 4.07% |
| COc1ccc(Cn2c(=O)sc3ccccc32)cc1OC | -6.04% |
| CCN(CC)S(=O)(=O)c1ccc(NC(=O)CN(c2cccc(F)c2)S(C)(=O)=O)cc1 | 83.1% (active) |
| Cc1ccccc1NC(=O)c1cc(S(=O)(=O)N2CCOCC2)cs1 | -11.8% |
| CCOC(=O)c1ccccc1NC(=O)CC1Nc2ccccc2NC1=O (stereo unspecified) | -13.8% |
| CC1=CC(C)(C)N(C(=O)CSc2nccn2C)c2cc(C)ccc21 | -9.35% |
| CCC(C)(C)NC(=O)C(c1cccn1C)N(Cc1ccc(C)cc1)C(=O)Cn1nnc2ccccc21 (stereo unspecified) | -4.98% |
| CCCn1c(SCC(=O)Nc2cccc(C(=O)OCC)c2)nnc1-c1ccoc1C | -19.7% |
| CC(=O)N1CCC(C(=O)Nc2nc(-c3ccccc3)ns2)CC1 | -7.15% |
| CCOC(=O)CC1C(=O)NCCN1C(=O)COc1ccc(Br)cc1C (stereo unspecified) | -21.1% |

| SMILES | activation |
| --- | --- |
| CCN(C(=O)CSc1ncn[nH]1)c1cccc2ccccc12 | 4.77% |
| CCN1C(=O)CS/C1=N\c1nccs1 | -12.6% |
| CC(=O)c1ccc(-n2nnnc2SCC(=O)N2CCN(C(=O)c3ccco3)CC2)cc1 | -18.5% |
| Cc1nc2c(c(=O)n1Cc1ccco1)c1nc3ccccc3nc1n2Cc1ccccc1 | -11.7% |
| COC(=O)C(CC(=O)Nc1cc(C)ccc1C)Nc1ccccc1OC (stereo unspecified) | 3.63% |
| CCC(C)n1[nH]c(=O)cc1N (stereo unspecified) | 4.55% |
| CCn1cc(C(=O)NCc2ccc(OC)cc2OC)c(=O)c2ccc(C)nc21 | -10.1% |
| c1ccc(-c2nnc(SCc3nc4ccccc4[nH]3)o2)cc1 | -6.36% |
| CCOC(=O)c1cc(-c2nnc(-c3cc(OC)c(OC)c(OC)c3)o2)c(C)nc1C | -21.7% |
| COc1c(C)cccc1C(=O)Nc1cc(Cl)ccc1N1CCOCC1 | -42.8% |
| Cc1nc2cc(-c3ccc(F)cc3)nn2c(N2CCOCC2)c1C | 4.6% |
| Clc1cccc(Cl)c1Cn1nnc(-c2cccs2)n1 | 10.2% |
| O=C(c1c(Cl)nc2sccn12)N1CCCc2ccccc21 | -24.6% |
| Cc1nc2nc3c(cn2n1)C(=O)CC(c1ccccc1)C3 (stereo unspecified) | -10.1% |
| COc1cccc(N(CC(=O)Nc2cccc(F)c2)S(C)(=O)=O)c1 | 4.09% |
| COC(=O)c1sc(NC(=O)c2csc3c2CCCC3)nc1C | 67.1% (active) |
| CCCOc1cccc(C(=O)Nc2nnn(CCC)n2)c1 | -14.1% |
| O=C(COC(=O)c1ccc2c(c1)OCCO2)NCc1ccccc1 | 1.84% |
| CC(C)Cn1c(N)c(C(=O)NCc2cccs2)c2nc3ccccc3nc21 | 73.7% (active) |
| CC(c1ccccc1)n1c(NCCCn2ccnc2)nc2c1c(=O)[nH]c(=O)n2C (stereo unspecified) | -10.3% |
| COc1ccc(CCn2nnnc2C(c2ccccc2)N2CCN(C)CC2)cc1OC (stereo unspecified) | -1.68% |
| Cc1cc(C)c(S(=O)(=O)NCCCN2CCOCC2)cc1Br | 17.8% |
| Cc1c(NC(=O)Nc2ccccc2Cl)sc(=S)n1C | -15.8% |
| O=C(CN1C2CCC1CC(NC(=O)C1CC1)C2)NCc1ccccc1 (stereo unspecified) | -20% |
